The record followed here is PubChem BioAssay (Tox21).

Each structure is given as a SMILES string. Results filed as inconclusive are left out. Activity calls are given as the source filed them. Calls follow the shape of the dose curve; as a rule, active = well fitted curve in the direction sought with a large enough effect in the repeat runs; inconclusive = weak or mixed curves; inactive = no such curve, though single readings can be large; an effect the other way counts as inactive or inconclusive.

A short description of test [1]: qHTS assay for identifying genotoxic compounds that show differential cytotoxicity against isogenic chicken DT40 cell lines with known DNA damage response pathways - wild type cell line (AID 743012). Also: nearly all actives have a fitted effect of over 60% in size. Also: potency is read from the fitted curve at half-maximal effect. The note with it: DT40 wild type chicken cells viability, CellTiter-Glo, 40 h; series mostly up to 68.4 µM. The essentials:
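Luminescent ATP viability signal (CellTiter-Glo, 30 min RT) recorded after wild type DT40 cells were incubated with compounds for 40 h at 37 C/5% CO2.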
Background: qHTS replaces the single test concentration by a dilution series.

Test [2] can be described thus: qHTS assay for identifying genotoxic compounds that show differential cytotoxicity against isogenic chicken DT40 cell lines with known DNA damage response pathways - Rev3 mutant cell line (AID 743014). Also: nearly all actives have a fitted effect of over 55% in size. The note with it: chicken DT40 Rev3-/- viability, CellTiter-Glo, 40 h; series mostly up to 68.4 µM.
The nature of test [3]: qHTS assay for identifying genotoxic compounds that show differential cytotoxicity against isogenic chicken DT40 cell lines with known DNA damage response pathways - Rad54/Ku70 mutant cell line (AID 743015). Also: nearly all actives have a fitted effect of over 60% in size. Also: potency is read from the fitted curve at half-maximal effect. The note with it: DT40 Rad54/Ku70 mutant viability, CellTiter-Glo, 40 h; series mostly up to 66.8 µM.
Test [4] can be described thus: qHTS assay to identify small molecule antagonists of the androgen receptor (AR) signaling pathway - cell viability counter screen (AID 743033; also: nearly all actives have a fitted effect of over 45% in size). The settings on record: AR-bla HEK293 viability, CellTiter-Glo luminescence, 16 h; series mostly up to 58.5 µM.
Test [5] can be described thus: qHTS assay to identify small molecule antagonists of the androgen receptor (AR) signaling pathway using the MDA cell line - cell viability counter screen (AID 743041; also: nearly all actives have a fitted effect of over 45% in size). The settings on record: MDA-kb2 viability, CellTiter-Fluor, 16 h, cells co-treated with R1881 androgen agonist; series mostly up to 70.3 µM. The gist of the method: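 qHTS viability read-out; MDA-kb2 AR-luc; R1881-stimulated; 16 h exposure at 37C, 0% CO2; CellTiter-Fluor, 30 min; fluorescence intensity.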

Test [6] deals with Androgen receptor (Homo sapiens) (UniProt P10275). The test can be described thus: qHTS assay to identify small molecule agonists of the androgen receptor (AR) signaling pathway using the MDA cell line (AID 743040; also: potency is read from the fitted curve at half-maximal effect; nearly all actives have a fitted effect of over 20% in size). The settings on record: MDA-kb2 AR-luc cells, MMTV luciferase, 16 h; series mostly up to 70.3 µM. The gist of the method:
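Agonist activity is measured as luciferase luminescence in human MDA-kb2 cells whose MMTV reporter responds to both AR and GR. Compounds in DMSO incubate 16 h at 37C, 0% CO2, and ONE-Glo is read after 30 min.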

Test [7] shares this target. The test can be described thus: qHTS assay to identify small molecule antagonists of the androgen receptor (AR) signaling pathway using the MDA cell line (AID 743042; also: nearly all actives have a fitted effect of over 55% in size). The note with it: MDA-kb2 AR-luc, MMTV luciferase, R1881 antagonist, 16 h; series mostly up to 70.3 µM. The essentials: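 MDA-kb2 cells (human breast carcinoma, stably carrying an MMTV-luciferase reporter responsive to AR and GR) were plated at 3,000 cells/well and preincubated 5 hr at 37C, then given compound plus R1881 agonist for 16 h. ONE-Glo luminescence was read.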

Sequence of Androgen receptor (Homo sapiens) (P10275 whole entry, looked up): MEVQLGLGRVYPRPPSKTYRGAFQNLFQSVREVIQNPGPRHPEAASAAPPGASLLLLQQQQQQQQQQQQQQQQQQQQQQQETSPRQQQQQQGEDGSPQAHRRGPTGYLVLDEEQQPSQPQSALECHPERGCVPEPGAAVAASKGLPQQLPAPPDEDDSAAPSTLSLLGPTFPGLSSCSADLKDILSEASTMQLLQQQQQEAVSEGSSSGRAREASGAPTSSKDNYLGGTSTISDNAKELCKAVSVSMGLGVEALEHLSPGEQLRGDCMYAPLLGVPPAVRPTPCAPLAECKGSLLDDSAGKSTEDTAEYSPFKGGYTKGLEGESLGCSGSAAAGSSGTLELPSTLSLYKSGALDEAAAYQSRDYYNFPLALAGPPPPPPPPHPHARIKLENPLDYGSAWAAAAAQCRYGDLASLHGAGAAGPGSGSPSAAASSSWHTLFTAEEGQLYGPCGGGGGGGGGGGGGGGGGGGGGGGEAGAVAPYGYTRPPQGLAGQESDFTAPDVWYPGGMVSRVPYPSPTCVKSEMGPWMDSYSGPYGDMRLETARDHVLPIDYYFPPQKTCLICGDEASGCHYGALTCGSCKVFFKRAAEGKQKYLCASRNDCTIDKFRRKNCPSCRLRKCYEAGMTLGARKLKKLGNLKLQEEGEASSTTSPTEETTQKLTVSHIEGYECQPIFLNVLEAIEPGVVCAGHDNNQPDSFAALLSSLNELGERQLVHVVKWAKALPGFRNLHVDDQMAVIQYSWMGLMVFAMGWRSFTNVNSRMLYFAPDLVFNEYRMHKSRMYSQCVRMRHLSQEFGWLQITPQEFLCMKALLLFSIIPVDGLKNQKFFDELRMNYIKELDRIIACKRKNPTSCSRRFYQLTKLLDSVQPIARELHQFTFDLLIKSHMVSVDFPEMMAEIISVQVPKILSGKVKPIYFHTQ

In the case of `CC(=O)OCC(=O)[C@@]1(O)CC[C@H]2[C@@H]3CCC4=CC(=O)CC[C@]4(C)[C@H]3C(=O)C[C@@]21C`, the Potency entry in test [1], in test [2], in test [3], in test [4] and in test [5] was “inactive” in each case.
With `CN1CCN(c2cc3c(cc2F)c(=O)c(C(=O)O)cn3-c2ccc(F)cc2)CC1`, the figures for the Potency in test [1], in test [3] and in test [6] were 23.7 µM (active), 29.8 µM (active) and 26.6 µM (active), respectively. Further, in test [7], the Potency result is “inactive”.
For the compound `COC(=O)NN`, the Potency entry in test [1], in test [2], in test [4] and in test [5] was “inactive” each time.
As for `Cc1ccc(=O)n(-c2ccccc2)c1`, the Potency entry in test [1], in test [3], in test [4] and in test [5] was “inactive” in each case.
Consider `CC(C)CCCC(C)N` (stereo not drawn), for which the Potency result in test [1], in test [2], in test [3], in test [4] and in test [5] was “inactive” each time.
Take `C=CCOCC(CC)(CO)COCC=C`: the Potency result in test [1], in test [2], in test [4] and in test [5] was “inactive” in each case.
On to `CN1CCC(=C2c3ccccc3CC(=O)c3sccc32)CC1`, for which the Potency entry in test [4] and in test [5] was “inactive” in each case.
Turning to `CN(C)CCCNCCCN(C)C`, the Potency result in test [1], in test [2], in test [4] and in test [5] was “inactive” in each case.
Take `CCCCCCCCCCCCCCCCC`: the Potency result in test [1], in test [2] and in test [4] was “inactive” in each case.
In the case of `C[C@](N)(Cc1ccc(O)cc1)C(=O)O`, the Potency entry in test [1], in test [2], in test [3], in test [4] and in test [5] was “inactive” in each case.
Take `Nc1nc2c(ncn2COC(CO)CO)c(=O)[nH]1`: the Potency was 2.85 µM (active) in test [1] and 8.04 µM (active) in test [3]. In test [5], the Potency result is “inactive”.
